Data published in PubChem BioAssay (NCI).
This is part of a sample that, as a whole, favours compounds with a hit. Of some 79,000 tested, about 15% had one in any assay. The source made the active and inactive calls. Cut-off read from the data, not from the text of the source: active = growth inhibition above about 70%; inactive = the rest.

Legend:
[1] = NCI Yeast Anticancer Drug Screen. Data for the rad50 strain (AID 155);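 note: 0% = growth of vehicle-only cultures of the same strain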; conditions: S. cerevisiae rad50 strain growth inhibition, stronger effect = higher value
Outline: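 Genetically altered yeast (DNA repair pathway); compound treatment; growth inhibition vs vehicle ctrl.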

[2] = NCI Yeast Anticancer Drug Screen. Data for the mec2-1 strain (AID 157); conditions: S. cerevisiae mec2-1 strain, stronger effect = higher value
Outline: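 Each compound was tested on mec2-1 yeast, a strain altered in DNA damage repair or cell cycle control. Growth inhibition is reported relative to vehicle.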

[3] = NCI Yeast Anticancer Drug Screen. Data for the sgs1 mgt1 strain (AID 161);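 note: 0% = growth of cultures given vehicle only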; conditions: S. cerevisiae sgs1 mgt1 strain, stronger effect = higher value
Outline: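 Genetically altered yeast, compound exposure, growth inhibition relative to vehicle.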

[4] = NCI Yeast Anticancer Drug Screen. Data for the cln2 rad14 strain (AID 165);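 note: 0% = growth equal to vehicle treated cultures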; conditions: S. cerevisiae cln2 rad14 strain, stronger effect = higher value
Outline: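 Test compounds were added to cln2 rad14 yeast cultures; inhibition of growth was then determined by comparison with vehicle treatment.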

[5] = NCI Yeast Anticancer Drug Screen. Data for the bub3 strain (AID 167); conditions: S. cerevisiae bub3 mutant strain, stronger effect = higher value
Outline: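 Yeast carrying a defined mutation is treated with each compound, and growth is compared with that of vehicle-exposed cells to give inhibition.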

[6] = NCI Yeast Anticancer Drug Screen. Data for the mlh1 rad18 strain (AID 175); conditions: S. cerevisiae mlh1 rad18 strain growth inhibition, stronger effect = higher value
Outline: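 Inhibition values reflect reduced growth of mutant yeast versus vehicle-treated controls following compound exposure; the mutations affect DNA damage repair.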

[7] = at 5.0 µM (retest, dose inferred, filed as 0.5)
[8] = at 50.0 µM (retest, dose inferred, filed as 5.0)

Measured: growth inhibition

Nc1ncnc2c(C3OC(CO)C(O)C3O)scc12 (stereo unspecified)
inactive: [1]; [7] 12% | [1]; [8] 36% | [1]; at 50.0 µM 15.8% | [2]; [7] 12% | [2]; [8] 40% | [2]; at 50.0 µM 26.4% | [3]; [7] 7% | [3]; [8] 42% | [3]; at 50.0 µM 39.4% | [4]; [7] 21% | [4]; [8] 5% | [4]; at 50.0 µM 30.9% | [5]; [7] -21% | [5]; [8] 30% | [5]; at 50.0 µM 47.6% | [6]; [7] 14% | [6]; [8] 63% | [6]; at 50.0 µM 39.4%

COc1ccc2nc(C)cc(NCCCCCCCCCNc3cc(C)nc4ccc(OC)cc34)c2c1
active: [1]; [8] 94% | [1]; at 50.0 µM 83.4% | [2]; [8] 94% | [2]; at 50.0 µM 87.9% | [3]; [8] 96% | [3]; at 50.0 µM 80.8% | [4]; [8] 75% | [4]; at 50.0 µM 71% | [5]; [8] 88% | [5]; at 50.0 µM 78.5% | [6]; [8] 93%
inactive: [1]; [7] -17% | [2]; [7] -30% | [3]; [7] -2% | [4]; [7] -11% | [5]; [7] -40% | [6]; [7] -21%

C/C(=N\O)c1cc(Br)cc([N+](=O)[O-])c1O
inactive: [1]; [7] 1% | [1]; [8] 14% | [1]; at 50.0 µM 6.45% | [2]; [7] 7% | [2]; [8] 35% | [2]; at 50.0 µM 4.15% | [3]; [7] 3% | [3]; [8] 27% | [3]; at 50.0 µM 4.95% | [4]; [7] 13% | [4]; [8] 11% | [4]; at 50.0 µM 39% | [5]; [7] 4% | [5]; [8] 10% | [5]; at 50.0 µM 8.3% | [6]; [7] 5% | [6]; [8] 25% | [6]; at 50.0 µM 14.8%

C=CCNC(=O)c1ccccc1SC(C)=O
inactive: [1]; [7] 14% | [2]; [7] 33% | [3]; [7] 20% | [4]; [7] 23% | [5]; [7] 52% | [6]; [7] 18%
active: [1]; [8] 99% | [1]; at 50.0 µM 88.9% | [2]; [8] 99% | [2]; at 50.0 µM 91.5% | [3]; [8] 99% | [3]; at 50.0 µM 89% | [4]; [8] 96% | [4]; at 50.0 µM 72% | [5]; [8] 99% | [5]; at 50.0 µM 89.2% | [6]; [8] 99% | [6]; at 50.0 µM 89.3%

CCCCCCCc1c(Cl)nc(Cl)nc1Cl
inactive: [1]; [7] 11% | [2]; [7] 12% | [3]; [7] 3% | [4]; [7] 11% | [4]; at 50.0 µM 46% | [5]; [7] 4% | [6]; [7] 16%
active: [1]; [8] 92% | [1]; at 50.0 µM 78.3% | [2]; [8] 97% | [2]; at 50.0 µM 88.3% | [3]; [8] 96% | [3]; at 50.0 µM 87% | [4]; [8] 78% | [5]; [8] 99% | [5]; at 50.0 µM 76.2% | [6]; [8] 96%

CC1OC(OC2CC(O)(C(=O)CO)Cc3c(O)c4c(c(O)c32)C(=O)c2ccccc2C4=O)CC(N)C1O (stereo unspecified)
active: [1]; [7] 87% | [1]; [8] 96% | [1]; at 50.0 µM 87.8% | [2]; [8] 95% | [2]; at 50.0 µM 91.1% | [3]; [7] 86% | [3]; [8] 97% | [3]; at 50.0 µM 89.5% | [4]; [8] 95% | [4]; at 50.0 µM 87.3% | [5]; [8] 96% | [5]; at 50.0 µM 89.1% | [6]; [7] 77% | [6]; [8] 94%
inactive: [2]; [7] 62% | [4]; [7] 57% | [5]; [7] 56%

Cc1n(CC(C)C)c2c([n+]1C)C(=O)c1ccccc1C2=O
active: [1]; [8] 98% | [1]; at 50.0 µM 85% | [2]; [8] 99% | [2]; at 50.0 µM 90.4% | [3]; [8] 99% | [3]; at 50.0 µM 91% | [4]; [8] 95% | [4]; at 50.0 µM 89% | [5]; [8] 99% | [5]; at 50.0 µM 89.5% | [6]; [8] 98%
inactive: [1]; [7] 34% | [2]; [7] 44% | [3]; [7] 44% | [4]; [7] 21% | [5]; [7] 60% | [6]; [7] 68%

Nc1ccc(Cn2ccc3c4c(N)nc(N)nc4ccc32)cc1
inactive: [1]; [7] 14% | [1]; at 50.0 µM 33.7% | [2]; [7] 29% | [2]; at 50.0 µM 68.3% | [3]; [7] 7% | [4]; [7] 6% | [4]; [8] 60% | [4]; at 50.0 µM 63.2% | [5]; [7] -10% | [5]; at 50.0 µM 41.4% | [6]; [7] 13%
active: [1]; [8] 83% | [2]; [8] 96% | [3]; [8] 88% | [3]; at 50.0 µM 72.7% | [5]; [8] 84% | [6]; [8] 87%

CCCCCCCCCCNC1CC(OC2CC(O)(C(O)CO)Cc3c(O)c4c(c(O)c32)C(=O)c2c(OC)cccc2C4=O)OC(C)C1O (stereo unspecified)
inactive: [5]; [7] 49%
active: [1]; [7] 96% | [1]; [8] 97% | [1]; at 50.0 µM 85.8% | [2]; [7] 99% | [2]; [8] 98% | [2]; at 50.0 µM 89.7% | [3]; [7] 95% | [3]; [8] 98% | [3]; at 50.0 µM 90.2% | [4]; [7] 80% | [4]; [8] 96% | [4]; at 50.0 µM 88.2% | [5]; [8] 97% | [5]; at 50.0 µM 87.8% | [6]; [7] 99% | [6]; [8] 96%
